Shown are actives, neighbours in structure and some others; about 7.1% of the full set was active somewhere.
Pyk2 oligo antag – Pyk2 (human) oligomerization antagonism; z-score (the deposit names both 25 µM and 10 µM); AID 1347419; Q293 cells, Pyk2 FERM NanoBiT luminescence; active compounds read low; hit rate 0.83% among 99,000;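 active means Z-score of -3 or lower, scaled per plate to the spread of control and sample wells; inactive means z-score above -3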;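 further: negative z-score means lost luminescence so less FERM oligomerization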
Cav3 T inh – human Cav3.2 channel inhibition, primary screen; O95180; Cav3.2-expressing cells, Fluo-4 calcium fluorescence FDSS; active compounds read low; B-score at 10 µM; hit rate 4% among 100,000; AID 449739;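 active means single-dose well whose peak fluorescence ratio is a statistical outlier from its plate by either plate-standardised score or position-corrected B-score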
M1 agonist – activates the M1 muscarinic receptor | CHO-M1 cells, Fluo-4 calcium fluorescence, agonist mode; active compounds read high | B-score at 10 µM | hit rate 3% among 64,000 | AID 626;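 active means fluorescence rise, raw or as B-score row- and column-corrected plate score, outside the 99.7% band of its plate's samples, either direction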
M1 antagonist – M1 muscarinic receptor (rat) antagonism. P08482. CHO-M1 cells, Fluo-4 calcium, ACh EC80 antagonist mode; active compounds read low. B-score at 10 µM. hit rate 3.4% among 64,000. AID 628;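 active means calcium fluorescence response, raw or row-and-column corrected B-score, differing from the plate sample mean either way at a set confidence level, mostly lower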
Target sequence (P08482 whole entry, looked up): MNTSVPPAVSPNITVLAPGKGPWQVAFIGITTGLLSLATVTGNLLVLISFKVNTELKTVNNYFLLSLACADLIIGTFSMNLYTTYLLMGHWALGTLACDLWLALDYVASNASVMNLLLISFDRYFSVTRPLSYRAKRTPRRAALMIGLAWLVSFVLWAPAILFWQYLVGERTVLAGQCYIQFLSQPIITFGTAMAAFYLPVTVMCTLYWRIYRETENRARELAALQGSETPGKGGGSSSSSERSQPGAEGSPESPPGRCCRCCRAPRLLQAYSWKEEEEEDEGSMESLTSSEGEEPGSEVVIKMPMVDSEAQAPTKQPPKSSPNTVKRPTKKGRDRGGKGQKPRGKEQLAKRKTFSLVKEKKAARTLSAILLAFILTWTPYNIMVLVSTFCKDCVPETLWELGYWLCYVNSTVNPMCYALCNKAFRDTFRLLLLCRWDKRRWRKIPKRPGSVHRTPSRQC
M1 ag confirm – confirmation of rat M1 muscarinic receptor agonists | shares compounds with M1 agonist | CHO-M1 cells, Fluo-4 calcium fluorescence, agonist mode; actives lie on both sides | fluorescence change (max-min) at 10 µM | hit rate 19% among 1,700;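 active means fluorescence change differs from the solvent-only DMSO control mean at a set confidence level in both duplicate runs; inconclusive means differs from solvent-only control mean in just one of two runs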;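 further: an EC20 dose of acetylcholine follows compound addition during the same imaging run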
M4 agonist ctr – activates rat M4 receptor in counter-screen for M1 agonists; hit rate 9% among 1,700; fluorescence change (max-min) at 10 µM; AID 1741; CHO M4/Gqi5 cells, Fluo-4 calcium fluorescence, agonist mode; actives lie on both sides; shares compounds with M1 agonist;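 active means fluorescence change differing from the plate's solvent-only control wells at 99.7% confidence in both duplicates, whether higher or lower; inconclusive means differs from solvent controls in only one of two duplicates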
Of the large screens only hits and unclear results are named; the others gave an inactive call (follow-up assays come after a bar, where shown).

COc1ccc(-n2c(Cc3cccn3C)nnc2SCC(=O)Nc2nc(C)cs2)cc1	none (no result: Pyk2 oligo antag, Cav3 T inh)
COc1ccc(NC(=O)C2CCN(c3cc(-c4ccccc4)nc4ncnn34)CC2)cc1OC	none
CCCS(=O)(=O)c1nc(S(=O)(=O)c2ccc(C)cc2)c(NCCCN2CCOCC2)s1	M1 agonist 2.5 | M1 ag confirm inactive | M4 agonist ctr inconclusive
CN1CC=C2C(C#N)=C(N)C(C#N)(C#N)[C@H](c3ccoc3)[C@H]2C1	none (no result: M1 agonist, M1 antagonist)
Cc1cccc(N2CCN(C(=O)C3CCN(S(=O)(=O)c4cccc5nsnc45)CC3)CC2C)c1 (centres undefined)	Cav3 T inh -3.4, M1 agonist 16 | M1 ag confirm -33 | M4 agonist ctr inactive
CCOC(=O)C1CCCN(C(=O)CN2CCN(Cc3ccc(Cl)cc3)C2=O)C1 (centres undefined)	M1 agonist 23 (no result: Pyk2 oligo antag, Cav3 T inh) | M1 ag confirm 202 | M4 agonist ctr inactive
COc1ccc(Cl)cc1N(CC(=O)Nc1cccc(SC)c1)S(C)(=O)=O	none (no result: M1 agonist, M1 antagonist)
Cc1ccc(-c2cc(C(F)F)nc(N3CCC(C)CC3)n2)cc1	M1 agonist 4.2 | M1 ag confirm inactive | M4 agonist ctr inactive
CC(C(=O)OCC(=O)Nc1ccc2c(c1)OCO2)N1C(=O)c2ccccc2C1=O (centres undefined)	none
Cc1ccccc1OCC(=O)Nc1cccc(NC(=O)c2ccco2)c1	M1 agonist 7 | M1 ag confirm inconclusive | M4 agonist ctr inconclusive
CCCCOC(=O)CCc1nc2ccccc2[nH]1	M1 agonist 3.6 | M1 ag confirm inactive | M4 agonist ctr inactive
CCCN1CCC(=O)N([C@H](CSc2ccc(OC)cc2)c2ccccc2)CC1	none (no result: Pyk2 oligo antag, M1 agonist, M1 antagonist)
CCN(CC)c1ccc2cc(C(N)=O)c(=O)oc2c1	none (no result: M1 agonist, M1 antagonist)
N#CCc1ccc(C(=O)c2ccccc2F)s1	none (no result: M1 agonist, M1 antagonist)
O=C(Cc1nc2ccccc2s1)c1ccc(O)cc1O	M1 agonist -1.8 (no result: Pyk2 oligo antag) | M1 ag confirm inactive | M4 agonist ctr inactive
CC1(c2nnc(-c3cccc(Cl)c3)o2)CC(c2ccc(Br)cc2)=NO1 (centres undefined)	none (no result: Pyk2 oligo antag, M1 agonist, M1 antagonist)
CCn1c(SCC(=O)Nc2ccccc2N2CCCCC2)nc2c1c(=O)n(C)c(=O)n2C	M1 agonist 2 | M1 ag confirm inactive | M4 agonist ctr inactive
Cc1ccc2cc(C#N)c(N3CCCN(C(=O)C4CCCO4)CC3)nc2c1C (centres undefined)	M1 agonist 4.1 | M1 ag confirm inactive | M4 agonist ctr inactive
COc1cccc(C2C=C(c3ccc(OC)cc3OC)Nc3nnnn32)c1 (centres undefined)	M1 agonist 3.3 | M1 ag confirm inactive | M4 agonist ctr inactive
O=C(N/N=C/c1ccccc1)c1sccc1OCc1ccc(F)cc1	none (no result: M1 agonist, M1 antagonist)
O=c1cc(-c2ccccc2)c2ccc(O)c(CN3CCCCC3)c2o1	none (no result: Cav3 T inh)
Cc1onc(-c2ccccc2Cl)c1C(=O)Nc1ccc(S(=O)(=O)NCC2CCCO2)cc1 (centres undefined)	none
Cc1cccc(-c2nc(CSCC(=O)N3CCN(Cc4ccc5c(c4)OCO5)CC3)c(C)o2)c1	M1 agonist 5.7, M1 antagonist -4 (no result: Cav3 T inh) | M1 ag confirm inactive | M4 agonist ctr inconclusive
O=c1[nH]c(Nc2ccccc2)cc2ccccc12	M1 agonist 5.5 (no result: Cav3 T inh) | M1 ag confirm inconclusive | M4 agonist ctr inactive
O=C(C1CCN(S(=O)(=O)c2cccc3cccnc23)CC1)N1CCCC1	none (no result: Pyk2 oligo antag)
O=C(Nc1ccc(SC(F)F)cc1)c1ccc2nccnc2c1	M1 agonist 3.8, M1 antagonist -0.93 | M1 ag confirm inactive | M4 agonist ctr inactive
COc1ccc(C2=CC(c3ccc(C)cc3)n3nnnc3N2)cc1 (centres undefined)	M1 agonist 9.6 | M1 ag confirm inactive | M4 agonist ctr inactive
O=C(COC(=O)CCc1c[nH]c(=O)[nH]1)Nc1cccc(Cl)c1	M1 agonist 5.2 | M1 ag confirm inactive | M4 agonist ctr inactive
COc1ccc(N2CCN(Cc3nc4c(c(=O)n(C)c(=O)n4C)n3Cc3ccccc3C)CC2)cc1	none (no result: Pyk2 oligo antag, Cav3 T inh)
COC(=O)C1(Cc2ccc(O)c(CC3OC3(C)C)c2)OC(=O)C(O)=C1c1ccc(O)cc1 (centres undefined)	none (no result: Pyk2 oligo antag, M1 agonist, M1 antagonist)
Cc1cccc(S(=O)(=O)C(C#N)c2nc3ccccc3nc2N2CCCC2)c1 (centres undefined)	M1 agonist 6 | M1 ag confirm inactive | M4 agonist ctr inactive
O=C(C1CC1(c1ccccc1)c1ccccc1)N1CCOCC1 (centres undefined)	M1 agonist -2.7 | M1 ag confirm inactive | M4 agonist ctr inactive
CCN(CC)CCNC(=O)c1cc2c(=O)n(C)c3ccccc3c2n1C	none (no result: Pyk2 oligo antag)
CN1CCN(C(=O)C23CCC(C)(c4nc5ccccc5nc42)C3(C)C)CC1 (centres undefined)	none (no result: M1 agonist, M1 antagonist)
CCOC(=O)c1c(C)[nH]c(C=Nc2ccccc2)c1O	M1 agonist -2.2 (no result: Pyk2 oligo antag) | M1 ag confirm inactive | M4 agonist ctr inactive
c1ccc2c(c1)nc(N1CCOCC1)c1nnnn12	M1 agonist 6.4 (no result: Pyk2 oligo antag) | M1 ag confirm inactive | M4 agonist ctr inactive
CCC(c1nnnn1C1CCCCC1)N(Cc1ccco1)Cc1cc2ccc(OC)cc2[nH]c1=O (centres undefined)	none
Oc1ccccc1C1Nc2cccc3cccc(c23)N1	M1 agonist 2.7 | M1 ag confirm inconclusive | M4 agonist ctr inactive
COc1ccc(S(=O)(=O)N(Cc2ccccc2)Cc2nc(-c3ccccc3)no2)cc1	Cav3 T inh -5.5, M1 agonist 23 | M1 ag confirm inactive | M4 agonist ctr inactive
CCOC(=O)C1CCCN(C(=O)Cn2sc3nc(C)cc(C)c3c2=O)C1 (centres undefined)	M1 agonist 5.9 (no result: Pyk2 oligo antag) | M1 ag confirm inactive | M4 agonist ctr inactive
CCOc1ccccc1N1CCN(C(=O)C2c3ccccc3Oc3ccccc32)CC1	none (no result: M1 agonist, M1 antagonist)
Cc1ccc(S(=O)(=O)N2CCC(C(=O)NCc3ccncc3)CC2)cc1	none (no result: M1 agonist, M1 antagonist)
COc1ccc(C(=O)NCCn2cc(SCC(=O)Nc3cc(C)on3)c3ccccc32)cc1OC	M1 agonist 3.5 | M1 ag confirm -27 | M4 agonist ctr inactive
CCN(CC)CCCNC(=O)c1cc2c(=O)n(C)c3ccccc3c2n1C	none (no result: Pyk2 oligo antag)
CN1CCN(C(=O)C2=C[C@H](c3csc4ccccc34)C[C@H](OCCCCO)O2)CC1	none (no result: Pyk2 oligo antag, M1 agonist, M1 antagonist)
O=C(CSc1nc2ccccc2c(=O)n1Cc1ccco1)N1CCCCCC1	M1 agonist 2 | M1 ag confirm inconclusive | M4 agonist ctr inactive
OCCn1c(SCCOc2ccccc2F)nc2ccccc21	none
O=c1cc(CSc2nnc(-c3cccs3)n2Cc2ccccc2)nc2sc3ccccc3n12	M1 agonist 4.2 | M1 ag confirm inactive | M4 agonist ctr inactive
CCOC(=O)c1c(C)[nH]c(C(=O)CN2C(=O)NC(CC)(c3ccccc3)C2=O)c1C (centres undefined)	Cav3 T inh -5.7, M1 agonist 4.7 | M1 ag confirm inactive | M4 agonist ctr inactive
Oc1cccc2cc3cccc(O)c3c(O)c12	none (no result: Pyk2 oligo antag, M1 agonist, M1 antagonist)
CCOC(=O)C1CCN(C(c2cc3c(C)ccc(C)c3[nH]c2=O)c2nnnn2C2CCCCC2)CC1 (centres undefined)	M1 agonist 2.6 | M1 ag confirm -33 | M4 agonist ctr inactive
CN(C)CCCN1C(=O)C(=O)/C(=C(/O)c2ccc3c(c2)OCCO3)C1c1ccccn1 (centres undefined)	none (no result: Pyk2 oligo antag, Cav3 T inh)

Bioassay records (PubChem)
